Results taken from PubChem BioAssay (NCI).
The panel holds about 83,000 compounds, 20% with a hit somewhere; the sample as a whole holds those more often.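 Treatment: one concentration, 48 hours, 96-well format. Scoring: percent growth, with anything below 10 considered active.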 A number with no mark means an inactive call. Activity calls are given as the source filed them.

Legend:
Experiment in all cases: NCI-60 one-dose screen, 48 h (100 = growth as untreated, 0 = no growth, -100 = all killed)
Conditions in all cases: 10 µM unless noted
NCI-H23 lung = system: NCI-H23 lung
NCI-H322M lung = system: NCI-H322M lung
HOP-62 NSCLC = system: HOP-62 NSCLC
NCI-H460 lung = system: NCI-H460 lung
HOP-92 NSCLC = system: HOP-92 NSCLC
NCI-H522 lung = system: NCI-H522 lung
A549/ATCC NSCLC = system: A549/ATCC NSCLC
786-0 renal = system: 786-0 renal
COLO 205 colon = system: COLO 205 colon
DU-145 prostate = system: DU-145 prostate
K-562 leukemia = system: K-562 leukemia
MALME-3M melanoma = system: MALME-3M melanoma
MDA-MB-231 breast = system: MDA-MB-231 breast
RXF 393 renal = system: RXF 393 renal
SF-268 CNS = system: SF-268 CNS
SF-295 CNS = system: SF-295 CNS
SF-539 CNS = system: SF-539 CNS
UACC-257 melanoma = system: UACC-257 melanoma
M14 melanoma = system: M14 melanoma
HCT-15 colon = system: HCT-15 colon

| SMILES | growth (NCI-H23 lung) | growth (NCI-H322M lung) | growth (HOP-62 NSCLC) | growth (NCI-H460 lung) | growth (HOP-92 NSCLC) | growth (NCI-H522 lung) | growth (A549/ATCC NSCLC) | growth (786-0 renal) | growth (COLO 205 colon) | growth (DU-145 prostate) | growth (K-562 leukemia) | growth (MALME-3M melanoma) | growth (MDA-MB-231 breast) | growth (RXF 393 renal) | growth (SF-268 CNS) | growth (SF-295 CNS) | growth (SF-539 CNS) | growth (UACC-257 melanoma) | growth (M14 melanoma) | growth (HCT-15 colon) |
| --- | --- | --- | --- | --- | --- | --- | --- | --- | --- | --- | --- | --- | --- | --- | --- | --- | --- | --- | --- | --- |
| COc1ccc(Cn2cc(Cn3cc(C=C4C(=O)NC(=O)NC4=O)c4ccccc43)nn2)cc1 | 62.7% | 90.1% | 92.4% | 48% | 84.5% | 89.9% | 112% | 96.7% | 108% | 92.1% | 50.4% | 85.5% | -96.3% (active) | 77.9% | 83.3% | 77.1% | 88.3% | 96.4% | 82.4% | 85.9% |
| O=C(c1nc2ccccc2[nH]1)C1C(c2ccc(F)cc2)C2CC3CCCCC3N2[C@@]12C(=O)Nc1ccc(Cl)cc12 (stereo not given in full) | 57.2% | 60.6% | 71.8% | 21.4% | 44.2% | 57.3% | 29.3% | 48.3% | 40.3% | 60.5% | 29.4% | 42.6% | 43.3% | 9.81% (active) | 57% | 29% | 55.5% | 58.9% | 40.7% | 28% |
| O=c1oc2ccc(I)cc2c(=O)n1-c1ccc(Br)cc1F | 5.56% (active) | 5.24% (active) | -11.7% (active) | 2.84% (active) | -11.7% (active) | -10% (active) | 7.12% (active) | 4.56% (active) | 50.3% | 16.6% | 7.02% (active) | -26.7% (active) | -21.2% (active) | 3.07% (active) | 9.55% (active) | -58.1% (active) | 4.36% (active) | -13.6% (active) | -0.737% (active) | -7.61% (active) |
| Nc1no[n+]([O-])c1-c1nnc2c(n1)-c1ccccc1C2=O | -40.8% (active) | 74.1% | 104% | 65.8% | 55.1% | 96% | 98.1% | 97.2% | 42.1% | 1.97% (active) | -14.9% (active) | 64% | 67.8% | 91.2% | 76.5% | 86.7% | 81.8% | -11.9% (active) | 18.9% | -71.4% (active) |
| CCC(C)(C)C(=O)O[C@H]1C[C@@H](C)C=C2C=C[C@H](C)[C@H](CC[C@@H]3CC=CC(=O)O3)[C@H]21 | 78% | 103% | 108% | 101% | 75.3% | 39.4% | 78.7% | 110% | 72.7% | 82.7% | 32.8% | 94.1% | 96.9% | 41.3% | 85.7% | 97.5% | 96.1% | 60.4% | 61.3% | 63.9% |
| COc1ccc(/C=C/C(=O)c2c(C)nc3ccccc3c2/C=C/c2ccccc2)cc1O | 50.6% | 42.3% | 88.6% | 22.8% | 65.6% | 14.9% | 39.5% | 99.4% | 109% | 45.7% | 20.9% | 86.3% | 52.7% | 64.1% | 57.7% | 90.8% | 81.7% | 68.7% | 15.9% | 39.1% |
| COc1ccc(OC)c(/C=C/C(=O)c2c(C)nc3ccccc3c2/C=C/c2ccccc2)c1 | 58.8% | 78.5% | 90.7% | 28.6% | 48.5% | 23.7% | 55.8% | 89.2% | 86.4% | 54.2% | 17% | 103% | 51.9% | 69.6% | 73.7% | 76% | 99.6% | 72% | 81.5% | 37.6% |
| O=C(Nc1ccc(Br)cc1F)c1cc(F)ccc1O | 3.95% (active) | 10.4% | 2.13% (active) | 3.38% (active) | -11.3% (active) | -1.14% (active) | 9.75% (active) | -4.66% (active) | 16.2% | 15.4% | 8.73% (active) | -21% (active) | -25.5% (active) | 4.59% (active) | 12.6% | -58.3% (active) | 4.66% (active) | -11.2% (active) | -11.3% (active) | 2.25% (active) |
| Nc1ccc(-c2ccc(-c3ccccc3N)c3[nH]c4ccccc4c23)cc1 | 28.4% | 41.4% | 42.1% | 16.1% | 36.9% | 46.4% | 30.4% | 46% | 13.2% | 10.2% | 13.4% | 36.8% | 36.2% | 24.5% | 39.5% | 22.2% | 28% | 33.2% | 6.58% (active) | 19.5% |
| CN(C)CCNc1cc(-c2ccccc2)nc2ccccc12 | -32.9% (active) | 8.29% (active) | -65.4% (active) | 0.75% (active) | -68.6% (active) | -90.6% (active) | -53.8% (active) | -79.2% (active) | -73.7% (active) | -62.1% (active) | 0.508% (active) | -77.3% (active) | -33.7% (active) | -91.1% (active) | -53.3% (active) | -71.5% (active) | -74.4% (active) | -74.5% (active) | -20.4% (active) | 6.92% (active) |
| CN1CCN(Cc2ccc(C(=O)Nc3cncc(C#Cc4cnc5cccnn45)c3)cc2C(F)(F)F)CC1 | 47.5% | 54.4% | 70.9% | 49.2% | 34.4% | 40.2% | 58.5% | 57.2% | 39.3% | 36.1% | 6.75% (active) | 28.3% | 41% | 50.5% | 60.3% | 80.2% | 32.9% | 19.2% | 34.4% | 38.8% |
| O=C1/C(=C/c2cccc(O)c2)COc2ccc(O)cc21 | 86.5% | 98.2% | 103% | 76.3% | 104% | 36.6% | 103% | 82.1% | 102% | 80.5% | 7.52% (active) | 78.6% | 103% | 115% | 90.3% | 105% | 92.3% | 93.3% | 85.3% | 10.6% |
| COc1ccc(-c2nc(-c3ccccc3)c(-c3ccccc3)[nH]2)cc1OC1CCCCC1 | 89% | 84.9% | 105% | 88.3% | 69.6% | 88.3% | 85.5% | 102% | 98.1% | 99.7% | 81.4% | 73% | 67% | 105% | 84.4% | 80.9% | 102% | 93.8% | 92.2% | 93.4% |
| CC(C)C[C@H](C(=O)N[C@@H](C)C(N)=O)N1CC=CCN(O)S1(=O)=O | 110% [5 µM] | 135% [5 µM] | 102% [5 µM] | 112% [5 µM] | 116% [5 µM] | 91.7% [5 µM] | 102% [5 µM] | 105% [5 µM] | 105% [5 µM] | 128% [5 µM] | 117% [5 µM] | 148% [5 µM] | 98.3% [5 µM] | 119% [5 µM] | 108% [5 µM] | 128% [5 µM] | 104% [5 µM] | 85.6% [5 µM] | 108% [5 µM] | 102% [5 µM] |
| C=C(C)CCC(C)N1CCC(N2CCC(C(=O)NCCc3ccccc3)CC2)CC1 (stereo not given) | 62.4% | 81% | 79% | 40.4% | 71% | 43.2% | 43.4% | 70.2% | 25.4% | 62.2% | 17% | 57.3% | 69.7% | 47.5% | 57.8% | 79.5% | 69% | 72.6% | 58% | 39.2% |
